Experimental data as given in the supplement of paper PMC11150407.
Screen size: about 3,000 compounds; about 45 (2%) showed an effect of 50% or more. This is one part of a sample in which strong results are shown more often than they occur.

Each molecule was assayed on MOLM1 and UCSD/AML1 (averaged) (assay: cell viability relative to DMSO control (POC); higher = less growth inhibition). Conditions: 1 µM; 72 h.
Experimental: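 Primary viability screen in the 3q26 EVI1-high AML cell lines MOLM1 and UCSD/AML1, compounds at 1 uM for 72 h. ATP CellTiter-Glo read-out given as percent viable over DMSO control (POC), averaged over duplicates. This mapping covers the TimTec NDL-3000 natural derivative library, whose compounds are identified by TimTec catalogue codes (ST...).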

SMILES	cell viability [%]
COc1cc(C(=O)Nc2ccccc2C(=O)NCc2ccccc2)cc(OC)c1OC	85.2
CCOc1ccc(-c2nc(CSc3nc4c(=O)[nH]cnc4n3C)c(C)o2)cc1OC	118
Cn1c(SCc2ccc(Cl)cc2)nc2c(=O)[nH]cnc21	90
COc1cc(OC)c(C(=O)/C=C/c2ccc(O)cc2)c(OC)c1	100
O=c1cc(C(Cl)(Cl)Cl)oc2ccccc12	4.98
COc1cc(C(=O)Nc2ccc3c(c2)ncn3C)cc(OC)c1OC	19
COc1cc(/C=N/NC(=O)CCC(=O)Nc2ccccc2C)cc(OC)c1OC	91.6
O=c1cc(-c2ccccc2Br)oc2ccc(Cl)cc12	110
O=c1cc(-c2ccccc2Cl)oc2c(Br)cc(Cl)cc12	112
CCN(CC)c1ccc2cc(-c3ccccc3)c(=O)oc2c1	96.9
CCOC(=O)N1CCc2[nH]c3ccc(C)cc3c2C1	42.4
O=C(N/N=C/c1cc(N=Nc2cccc(C(F)(F)F)c2)ccc1O)c1ccc2c(c1)OCO2	21.3
CCCCCCOC(=O)c1ccccc1NC(=O)c1c(O)c2ccccc2[nH]c1=O	97.5
COc1cc(C(=O)Nc2ccc(C(F)(F)F)cc2)cc(OC)c1OC	93.8
CC1(C)C2CCC1(CS(=O)(=O)Nc1ccncc1)C(=O)C2 (configuration not stated)	106
CCCCCC1CCC(=O)N1CCN=Cc1c(O)c(O)c(C(C)C)c2cc(C)c(-c3c(C)cc4c(C(C)C)c(O)c(O)c(C=NCCN5C(=O)CCC5CCCCC)c4c3O)c(O)c12 (configuration not stated)	86.9
COc1cc(OC)cc(C(=O)Nc2cc(OC)cc(S(=O)(=O)c3ccc(Cl)cc3)c2)c1	92.8
COC(=O)c1ccc(NC(=O)c2cc(OC)c(OC)c(OC)c2)cc1	23.1
O=C(Cn1c(=O)cc(C(=O)N2CCc3ccccc3C2)c2ccccc21)Nc1ccc(Cl)cc1	105
COc1cc(C(=O)Nc2ccccc2NC(=O)c2cc(OC)c(OC)c(OC)c2)cc(OC)c1OC	95.9
CCCCCOc1ccc(C2=NOC(=O)/C2=C\c2cc(Cl)ccc2O)cc1	92.3
CCOC(=O)/C=C1\NC(C)(C)Cc2cc3c(cc21)OCCO3	89.5
Cc1[nH]c2ccccc2c1CCNC(=O)c1ccc(=O)[nH]c1	96.3
CCc1ccc2oc(=O)cc(CN3CCN(Cc4nc(-c5ccc(C)cc5)oc4C)CC3)c2c1	96.3

SMILES	cell viability [%]
Cc1ccc(C)c(NC(=O)CN2CCN(Cc3cc(=O)oc4cc(C)ccc34)CC2)c1	98.3
COc1ccc(C(=O)Nc2ccc3ncn(C)c3c2)cc1OC	101
O=C(O)/C=C/c1c(Cl)cccc1Cl	94.6
CC(=O)OCC1OC(OC(C)=O)C(OC(C)=O)C(OC(C)=O)C1OC(C)=O (configuration not stated)	109
O=C(/C=C/c1ccccc1)c1cc(O)ccc1O	93.7
CC(Cl)COC(=O)/C=C/c1ccc([N+](=O)[O-])cc1 (configuration not stated)	108
CCc1cccc(C)c1NC(=O)CN1CCN(Cc2cc(=O)oc3cc(C)ccc23)CC1	95.4
CCOc1ccc2oc(=O)cc(CN3CCNCC3)c2c1	90.2
COc1cc(OC)c(C(=O)/C=C/c2ccccc2)c(OC)c1	33
Cc1ccc(-c2cc(=O)c3ccccc3o2)cc1	92.3
COC(=O)c1cc(O)cc(O)c1	104
COc1ccc(C(=O)N2CCN(Cc3cc(=O)oc4cc(C)ccc34)CC2)c(OC)c1	93
O=C(Nc1c(C(=O)Nc2ccccc2)c2ccccc2n(Cc2ccc(F)cc2)c1=O)c1ccccc1	94.1
CC(=O)c1nc2ccccc2n1CC(=O)NCCOc1ccccc1	98.2
CC(C)C(=O)NCC(=O)NCC(=O)O	98.8
COc1cc(C(=O)N2CCOCC2)cc(OC)c1OC	98.2
CCOC(=O)c1c(C)n(-c2ccccc2)c2cc(Br)c(OC)cc12	110
COc1ccc(/C=C/C(=O)O)cc1COc1ccccc1	101
COc1cc(C(=O)/C=C2\C(=O)Nc3ccccc32)cc(OC)c1OC	21.6
COc1cc(C(=O)N2c3ccccc3C(C)=CC2(C)C)cc(OC)c1OC	29.3
Cc1ccc2c(CN3CCN(C(=O)OC(C)(C)C)CC3)cc(=O)oc2c1	14.9
O=C(N/N=C\c1cc(Br)cc(Br)c1OC(=O)c1cccc(F)c1)c1ccc2c(c1)OCO2	64.1
COc1cc(/C=C/C(=O)c2ccc(C(=O)/C=C/c3cc(OC)c(OC)c(OC)c3)cc2)cc(OC)c1OC	106
O=C(CCNc1cccc(Cl)c1)c1cc2ccccc2oc1=O	115

SMILES	cell viability [%]
COc1cc(C(=O)NC(C(=O)O)C(C)C)cc(OC)c1OC (configuration not stated)	103
O=C(c1ccccc1)N1CCN(CC(O)Cn2c3ccccc3c3ccccc32)CC1 (configuration not stated)	99.4
Cc1ccc2[nH]c(C)c(CCNS(=O)(=O)c3ccc4c(c3)OCCO4)c2c1	99.4
Cc1ccccc1-c1cc(=O)c2cc(Br)ccc2o1	106
CNC(=O)c1ccccc1NC(=O)C(=O)c1c[nH]c2ccccc12	111
O=C(/C=C/c1cccc(Cl)c1)c1ccc(OC(=O)c2cccc([N+](=O)[O-])c2)cc1	102
O=C(Cn1c(=O)cc(C(=O)N2CCCCC2)c2ccccc21)Nc1ccc(F)cc1	89.9
CCC(O)/N=C/c1c(O)c(O)c(C(C)C)c2cc(C)c(-c3c(C)cc4c(C(C)C)c(O)c(O)c(/C=N/C(O)CC)c4c3O)c(O)c12 (configuration not stated)	88.9
CCOc1ccccc1C1CCCC2(O)CCN(CC(=O)NCc3ccco3)CC12 (configuration not stated)	99.5
Cc1cc2oc(=O)cc(O)c2cc1C	95.7
Cc1cc2c(C(C)C)c(O)c(O)c(C=NCCN3CCN(C)CC3)c2c(O)c1-c1c(C)cc2c(C(C)C)c(O)c(O)c(C=NCCN3CCN(C)CC3)c2c1O	98.8
COc1cc(C(=O)N2c3ccccc3CC2C)cc(OC)c1OC (configuration not stated)	91.9
COc1ccc(/C=C/C(=O)c2ccccc2)cc1COc1ccc(NC(C)=O)cc1	40
COc1ccc(-c2cc(=O)c3cc(O)ccc3o2)cc1	71.1
O=c1[nH]c(=O)n(C2CC(O)C(CO)O2)cc1C(F)(F)F (configuration not stated)	29.6
O=C1CC(n2nnnc2-c2ccccc2Cl)C2COC1O2 (configuration not stated)	64.4
COc1ccc(-c2cc(=O)c3ccccc3o2)c(OC)c1	113
Cc1cc2c(C(C)C)c(O)c(O)c(/C=N/N3CCN(C)CC3)c2c(O)c1-c1c(C)cc2c(C(C)C)c(O)c(O)c(/C=N/N3CCN(C)CC3)c2c1O	4.5
Cc1ncnc2nc[nH]c12	3.11
O=C(/C=C/c1ccc([N+](=O)[O-])cc1)NCc1ccc2c(c1)OCO2	97
COc1ccc(Br)cc1/C=C/C(=O)O	95.6
COc1ccc2[nH]cc(CCNC(=O)c3nn(-c4ccccc4)nc3C)c2c1	107
Cc1ccc2occ(C)c(=O)c2c1	98.5
CN(C)S(=O)(=O)Nc1ccc(S(=O)(=O)N2CCc3ccccc3C2)cc1	98.2
